Pol beta inh: blocks human DNA polymerase beta activity; Potency, µM (highest dose often 114 µM), hits mostly inhibitors; Pol beta primer extension/strand displacement, fluorescence kinetic; 340,000 tested, 1.3% active; P06746
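Preincubation: enzyme (10 nM) with compound, 15 min, RT. Reaction: substrate added to 50 nM final. Reads: 0 and 10 min. Analysis: normalized, Hill fit.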
L3MBTL1 inh: inhibitors of human L3MBTL1; AID 485360; Potency, µM (series often up to 57.1 µM), hits mostly inhibitors; 230,000 tested, 0.66% active; Q9Y468; AlphaScreen L3MBTL1–H3K9me1 peptide binding; note: nearly all actives have a fitted effect of over 60% in size
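Displacement of a biotinylated histone H3(1-15) peptide monomethylated at Lys9 (75 nM) from L3MBTL1 (50 nM) was measured by AlphaScreen after a 30 min room-temperature compound incubation; cefsulodin titration served as intraplate control.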
Pol eta inh: blocks human DNA polymerase eta activity; Q9Y253; recombinant Pol eta, fluorescent DNA replication assay; Potency, µM (series often up to 114 µM), usual class: inhibitors; 390,000 tested, 1.2% active; AID 588591
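Fluorescent replication assay: 50 nM final substrate added after a 15 min room-temperature compound preincubation with 10 nM enzyme. Signal taken at 0 min and again at 10 min.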
POLI inh: inhibitors of human DNA polymerase iota | Q9UNA4 | Pol iota fluorescent replication assay, 10 min | Potency, µM (top dose mostly 115 µM), actives largely listed as inhibitors | 390,000 tested, 1% active | AID 588590
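Pol iota at 10 nM preincubated 15 min with compounds at room temperature; reaction started with fluorescent substrate, 50 nM final. Fluorescence read kinetically at 0 and 10 min; buffer-only wells as negative control.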
Pol kappa inh: blocks human DNA polymerase kappa activity. Q9UBT6. purified Pol kappa, fluorescent DNA synthesis assay, 10 min. Potency, µM (highest dose often 107 µM), hits mostly inhibitors. 400,000 tested, 0.53% active. AID 588579
Target sequence (Q9UBT6 whole entry, looked up): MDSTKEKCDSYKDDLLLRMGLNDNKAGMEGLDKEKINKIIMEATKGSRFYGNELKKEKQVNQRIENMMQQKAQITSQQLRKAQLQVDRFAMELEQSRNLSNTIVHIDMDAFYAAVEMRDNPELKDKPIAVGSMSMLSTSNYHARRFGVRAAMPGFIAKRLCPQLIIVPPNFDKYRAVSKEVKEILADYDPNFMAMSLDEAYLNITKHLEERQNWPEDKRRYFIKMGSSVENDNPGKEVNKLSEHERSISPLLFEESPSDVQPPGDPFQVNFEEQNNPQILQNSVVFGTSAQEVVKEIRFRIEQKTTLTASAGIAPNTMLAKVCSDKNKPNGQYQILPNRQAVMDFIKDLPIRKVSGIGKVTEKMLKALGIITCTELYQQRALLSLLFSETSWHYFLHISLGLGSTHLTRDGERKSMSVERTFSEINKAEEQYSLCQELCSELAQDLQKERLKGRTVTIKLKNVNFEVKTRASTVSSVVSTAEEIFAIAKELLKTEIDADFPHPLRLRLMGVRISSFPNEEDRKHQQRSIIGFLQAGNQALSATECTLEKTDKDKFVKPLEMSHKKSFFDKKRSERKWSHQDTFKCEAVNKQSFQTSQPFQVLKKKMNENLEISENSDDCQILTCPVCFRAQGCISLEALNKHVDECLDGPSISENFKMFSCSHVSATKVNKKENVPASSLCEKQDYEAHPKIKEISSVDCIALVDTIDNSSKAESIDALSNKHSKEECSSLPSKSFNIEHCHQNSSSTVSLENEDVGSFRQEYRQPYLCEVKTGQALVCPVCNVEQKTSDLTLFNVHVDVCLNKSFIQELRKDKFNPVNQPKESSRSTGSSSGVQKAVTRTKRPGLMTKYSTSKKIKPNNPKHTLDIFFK
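Kinetic fluorescence readout at 0 and 10 min followed reaction start with substrate at 50 nM final. Beforehand, enzyme (10 nM Pol kappa) stood 15 min with compound at room temperature; buffer-only wells were negative controls.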
A number is an active result; [ ] = remark or other dose. Compounds with a hit are over-represented: about 2.4% of the library has one in this group of screens. Calls come from the whole dose curve; as a rule, active = well fitted curve in the direction sought with a large enough effect; inconclusive = small, poorly fitted or top-dose-only effect, or another doubt; inactive = no such curve, though single readings can be large; an effect the other way counts as inactive or inconclusive.

Screening Cc1cccc(OCCn2c(-c3ccc(Cl)cc3)nc3ccccc3c2=O)c1 returned Pol beta inh inactive, Pol eta inh inactive, POLI inh inactive and Pol kappa inh inactive.
Screening CCCCCC1CCNCC1 returned POLI inh inactive and Pol kappa inh inactive.
Screening C/C(=N/NC(=O)CNC(=O)/C=C/c1ccco1)c1ccc(Cl)cc1 returned Pol beta inh 22.4µM, L3MBTL1 inh inconclusive, Pol eta inh inactive, POLI inh inactive and Pol kappa inh inactive.
`CN(C)c1ccc(NC(=O)CC(NCc2ccccn2)C(=O)O)cc1` (configuration not stated) gave Pol beta inh inactive, L3MBTL1 inh 12.6µM, Pol eta inh inactive, POLI inh inactive and Pol kappa inh inactive.
Screening Nc1ccccc1-c1ccccc1N returned Pol beta inh inactive, L3MBTL1 inh inactive, Pol eta inh inactive, POLI inh inactive and Pol kappa inh inactive.
Screening Nc1ncc(O)c(N)n1 returned Pol kappa inh inactive.
Cc1c(NC(=O)C2CC=CCC2C(=O)O)c(=O)n(-c2ccccc2)n1C (configuration not stated) was read as Pol beta inh 25.1µM, Pol eta inh inconclusive, POLI inh inactive and Pol kappa inh inactive.
`Cc1ccc(NC(=O)N/C=C/c2ccco2)c(C)c1` gave Pol beta inh inconclusive, L3MBTL1 inh inactive, Pol eta inh 79.4µM, POLI inh inconclusive and Pol kappa inh inconclusive.
Screening CCc1nc2ccc(C(=O)O)cc2nc1CC returned Pol beta inh inactive, L3MBTL1 inh inactive, Pol eta inh 14.1µM, POLI inh inactive and Pol kappa inh inactive.
For CC[N+](CC)(CC)c1ccc(/C=C/c2ccnc3ccccc23)cc1 the results were POLI inh inconclusive and Pol kappa inh 45µM.
CN(C)c1ccc(/C=C/N2C=CCc3c2ccc2ccccc32)cc1 was read as POLI inh inconclusive and Pol kappa inh 50µM.
Screening COc1ccc(OC)c(/C=C/c2nc3ccccc3c(=O)n2-c2ccc(F)c(Cl)c2)c1 returned Pol beta inh inactive, Pol eta inh inactive, POLI inh inactive and Pol kappa inh inactive.
For Cc1cc(C)c(NC(=O)c2ccc3c(c2)NC(=O)C(C)S3)c(C)c1 (configuration not stated) the results were L3MBTL1 inh inactive, Pol eta inh inactive, POLI inh inactive and Pol kappa inh inactive.
COc1ccc2c(COC(=O)CC3Sc4ccccc4NC3=O)cc(=O)oc2c1 (configuration not stated) was read as Pol beta inh 35µM, L3MBTL1 inh inconclusive, Pol eta inh 20µM, POLI inh inconclusive and Pol kappa inh inactive.
Screening CNc1ccc(Br)cc(C(=O)/C=C/c2cccc(OC)c2)c1=O returned Pol beta inh inactive, L3MBTL1 inh inconclusive, Pol eta inh 16µM, POLI inh inconclusive and Pol kappa inh inconclusive.
Screening COc1ccc(CN(C#N)c2nc(SC)nc(N(C)C)n2)cc1 returned Pol beta inh inactive, L3MBTL1 inh inactive, Pol eta inh inconclusive, POLI inh 89µM and Pol kappa inh inconclusive.
`O=C(CN1C(=O)S/C(=C\c2ccccc2)C1=O)Nc1cc([N+](=O)[O-])ccc1O` gave Pol beta inh inactive, L3MBTL1 inh inactive, Pol eta inh 79.4µM, POLI inh inactive and Pol kappa inh inactive.
For CC(=O)N1c2ccc(S(=O)(=O)NCC3CCC(C(=O)Nc4cccc(C)c4C)CC3)cc2CC1C (configuration not stated) the results were Pol beta inh 22µM, Pol eta inh inactive, POLI inh inconclusive and Pol kappa inh inactive.
Screening COc1nc(N)nc(NC(=O)c2cccs2)c1N=O returned Pol eta inh inactive, POLI inh 28.2µM and Pol kappa inh inactive.
For O=C(C=Cc1ccccc1)CC(c1ccccc1)N1CCOCC1 (configuration not stated) the results were Pol eta inh inconclusive, POLI inh 20µM and Pol kappa inh inactive.
COc1ccc(C(=O)CSc2nnc(-c3ccco3)n2C)cc1 was read as Pol beta inh inactive, L3MBTL1 inh inactive, Pol eta inh inactive, POLI inh inactive and Pol kappa inh inactive.
For CCc1ccc(OCCCSc2nc(-c3ccc(C(C)(C)C)cc3)nc3cc(=O)[nH]n23)cc1 the results were Pol beta inh 18µM, POLI inh inconclusive and Pol kappa inh inactive.
Screening COc1ccc(-c2csc(NC(=S)NC(=O)c3cccs3)n2)cc1OC returned Pol beta inh inconclusive, L3MBTL1 inh inactive, Pol eta inh 20µM, POLI inh inconclusive and Pol kappa inh inactive.
Screening COc1cc([N+](=O)[O-])ccc1NC(=S)NNC(=O)c1ccc2c(c1)OCO2 returned Pol beta inh inactive, Pol eta inh inconclusive, POLI inh inactive and Pol kappa inh inactive.
Screening CCc1ccc(S(=O)(=O)/N=C2/C=C(Sc3ncn[nH]3)C(=O)c3ccccc32)cc1 returned Pol beta inh inactive, L3MBTL1 inh inconclusive, Pol eta inh 6.31µM, POLI inh 1.12µM and Pol kappa inh inactive.
Screening O=C(CCC(=O)c1cccs1)Nc1ccc(N2CCCCC2)cc1 returned Pol beta inh inconclusive, Pol eta inh 89µM, POLI inh inconclusive and Pol kappa inh inconclusive.
`O=C(NN=C1CCN(Cc2ccccc2)CC1)c1ccccc1O` gave Pol beta inh inactive, Pol eta inh inactive, POLI inh inactive and Pol kappa inh inactive.
`CC1(OC(=O)CCc2ccccc2)C(=O)C=C2C=C(c3ccsc3)OC=C2C1=O` (configuration not stated) gave Pol beta inh 44.7µM.
For COc1ccc(C2c3cc(OC)c(OC)cc3CC(=O)N2c2ccc(C)cc2)cc1 (configuration not stated) the results were Pol beta inh inactive, Pol eta inh inactive, POLI inh inactive and Pol kappa inh inactive.
Screening CCOc1ccccc1N1C(=O)CC(Nc2ccc(N3CCOCC3)cc2)C1=O (configuration not stated) returned Pol beta inh inactive, L3MBTL1 inh 28.2µM, Pol eta inh inactive, POLI inh inactive and Pol kappa inh inactive.
For Cc1cc(C(=O)N2CCN(S(=O)(=O)c3ccccc3C#N)CC2)c(C)o1 the results were L3MBTL1 inh inactive, Pol eta inh inactive, POLI inh inactive and Pol kappa inh inactive.
Screening CC(/C=C/c1ccco1)=N\NC(=O)CNc1ccc2ccccc2c1 returned Pol beta inh inconclusive, L3MBTL1 inh 35.5µM, Pol eta inh inactive, POLI inh inactive and Pol kappa inh inactive.
`COc1ccccc1NC(=O)CSc1nc(-c2ccccc2F)nc2cc(=O)[nH]n12` gave Pol beta inh inconclusive, Pol eta inh inactive, POLI inh inconclusive and Pol kappa inh inactive.
For NC1(C(=O)O)CCc2cc(P(=O)(O)O)ccc21 (configuration not stated) the results were Pol kappa inh inactive[19.4 µM].
For CC(=O)c1c(C(C)=O)c(C)n(-c2ccc(C(=O)O)cc2)c1C the results were Pol beta inh inactive, L3MBTL1 inh inactive, Pol eta inh inactive, POLI inh inactive and Pol kappa inh inactive.
`COc1cc(/C=C2/C(=N)N3N=C(C(C)C)SC3=NC2=O)ccc1OS(=O)(=O)c1ccccc1` gave Pol beta inh inactive, Pol eta inh inconclusive, POLI inh inconclusive and Pol kappa inh inactive.
For Cc1ccc(-c2nc3ncccc3o2)cc1NC(=O)c1ccc([N+](=O)[O-])o1 the results were Pol beta inh inactive, Pol eta inh inactive, POLI inh inactive and Pol kappa inh inactive.
